Measurements reported in PubChem BioAssay AID1159580 (chemical genetic matrix, 2015).
Screen size: about 5,500 compounds; about 2,000 (36%) were called active. Roughly 18% stayed inconclusive and do not appear here. This is one part of the list. Unmarked numbers belong to inactive results. No stated cut-off is given here; in the data, active means normalized growth mostly below about 0.91 (no sharp cut-off); inconclusive means no clear call, values can overlap the other calls; inactive means mostly above about 0.92.

Test: chemical genetic growth profiling, strain panel (AID 1159580);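 further: tested at 20 µM; growth read once vehicle control cultures reached saturation at 30 °C; 1 = growth at the plate median or of vehicle wells; lower values mean less growth of the strain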
Conditions: S. cerevisiae deletion strains, growth OD

COc1ccc(-c2cc(=O)c3c(O)cc(OC)c(OC)c3o2)c(OC)c1
normalized growth (locus YAL021C, strain ccr4, active compounds read low): 0.977
normalized growth (locus YAL026C, strain drs2, active compounds read low): 1.02
normalized growth (locus YAL030W, strain snc1, active compounds read low): 1.02
normalized growth (locus YBL061C, strain skt5, active compounds read low): 0.997
normalized growth (locus YBR009C, strain hhf1, active compounds read low): 0.964
normalized growth (locus YBR023C, strain chs3, active compounds read low): 0.989
normalized growth (locus YBR171W, strain sec66, active compounds read low): 1.04
normalized growth (locus YBR231C, strain swc5, active compounds read low): 0.966
normalized growth (locus YBR279W, strain paf1, active compounds read low): 1.01
normalized growth (locus YCL011C, strain gbp2, active compounds read low): 1.01
normalized growth (locus YCL016C, strain dcc1, active compounds read low): 1
normalized growth (locus YCL061C, strain MRC1, active compounds read low): 1.03
normalized growth (locus YCL069W, strain vba3, active compounds read low): 1.04
normalized growth (locus YCR088W, strain abp1, active compounds read low): 1.03
normalized growth (locus YDL005C, strain med2, active compounds read low): 1.02
normalized growth (locus YDL040C, strain nat1, active compounds read low): 1.02
normalized growth (locus YDR001C, strain nth1, active compounds read low): 1.04
normalized growth (locus YDR069C, strain doa4, active compounds read low): 0.97
normalized growth (locus YDR137W, strain rgp1, active compounds read low): 0.943
normalized growth (locus YDR159W, strain sac3, active compounds read low): 1.02
normalized growth (locus YDR195W, strain ref2): 1.07
normalized growth (locus YDR297W, strain sur2, active compounds read low): 1.02
normalized growth (locus YDR334W, strain swr1, active compounds read low): 1.05
normalized growth (locus YDR335W, strain msn5, active compounds read low): 1.03
normalized growth (locus YDR392W, strain spt3, active compounds read low): 0.846
normalized growth (locus YEL003W, strain gim4, active compounds read low): 1.01
normalized growth (locus YEL037C, strain rad23, active compounds read low): 1.1 [resistant] (active)
normalized growth (locus YEL061C, strain CIN8 (second series), active compounds read low): 1.04
normalized growth (locus YER015W, strain faa2, active compounds read low): 0.971
normalized growth (locus YER016W, strain bim1, active compounds read low): 1.02
normalized growth (locus YER111C, strain swi4, active compounds read low): 1.05
normalized growth (locus YER155C, strain BEM2 (second series), active compounds read low): 0.956
normalized growth (locus YFR010W, strain ubp6, active compounds read low): 1
normalized growth (locus YGL167C, strain pmr1, active compounds read low): 0.998
normalized growth (locus YGL173C, strain kem1, active compounds read low): 1.02
normalized growth (locus YGL227W, strain vid30, active compounds read low): 1.04
normalized growth (locus YGL240W, strain doc1, active compounds read low): 1.04
normalized growth (locus YGL253W, strain hxk2, active compounds read low): 1.01
normalized growth (locus YHR013C, strain ard1, active compounds read low): 0.975
normalized growth (locus YHR027C, strain rpn1, active compounds read low): 0.985
normalized growth (locus YHR030C, strain SLT2, active compounds read low): 1.04
normalized growth (locus YHR079C, strain IRE1, active compounds read low): 1.03
normalized growth (locus YHR142W, strain chs7, active compounds read low): 1
normalized growth (locus YJL092W, strain hpr5, active compounds read low): 1.04
normalized growth (locus YJL095W, strain BCK1 (second series), active compounds read low): 1.01
normalized growth (locus YJL095W, strain BCK1, active compounds read low): 0.967
normalized growth (locus YJL115W, strain asf1, active compounds read low): 1.05
normalized growth (locus YJL129C, strain trk1, active compounds read low): 1.02
normalized growth (locus YJL154C, strain vps35, active compounds read low): 1.04
normalized growth (locus YJL164C, strain tpk1, active compounds read low): 0.95
normalized growth (locus YJL166W, strain qcr8, active compounds read low): 1
normalized growth (locus YJL187C, strain SWE1, active compounds read low): 1.02
normalized growth (locus YJR066W, strain TOR1, active compounds read low): 0.973
normalized growth (locus YKL160W, strain elf1, active compounds read low): 0.993
normalized growth (locus YKR026C, strain gcn3, active compounds read low): 1.05
normalized growth (locus YKR091W, strain srl3, active compounds read low): 1.03
normalized growth (locus YLL001W, strain dnm1, active compounds read low): 1.01
normalized growth (locus YLL026W, active compounds read low): 1.02
normalized growth (locus YLL041C, strain sdh2, active compounds read low): 1.02
normalized growth (locus YLR027C, strain aat2, active compounds read low): 0.996
normalized growth (locus YLR113W, strain HOG1, active compounds read low): 0.932
normalized growth (locus YLR221C, strain rsa3, active compounds read low): 0.966
normalized growth (locus YLR258W, strain gsy2, active compounds read low): 1.01
normalized growth (locus YLR262C, strain YPT6 (second series), active compounds read low): 0.907
normalized growth (locus YLR320W, strain mms22, active compounds read low): 0.966
normalized growth (locus YLR342W, strain FKS1, active compounds read low): 0.997
normalized growth (locus YLR357W, strain rsc2, active compounds read low): 0.994
normalized growth (locus YLR370C, strain arc18, active compounds read low): 1.03
normalized growth (locus YLR384C, strain iki3, active compounds read low): 1.02
normalized growth (locus YML120C, strain ndi1, active compounds read low): 1.02
normalized growth (locus YMR058W, strain fet3, active compounds read low): 0.917
normalized growth (locus YMR125W, strain sto1, active compounds read low): 1.05
normalized growth (locus YMR129W, active compounds read low): 1.03
normalized growth (locus YMR205C, strain PFK2, active compounds read low): 1.01
normalized growth (locus YMR231W, strain pep5, active compounds read low): 1.03
normalized growth (locus YNL071W, strain lat1, active compounds read low): 1.02
normalized growth (locus YNL183C, strain NPR1, active compounds read low): 0.893
normalized growth (locus YNL209W, strain ssb2, active compounds read low): 0.937
normalized growth (locus YNL248C, strain rpa49, active compounds read low): 1.05
normalized growth (locus YNL322C, strain KRE1 (second series), active compounds read low): 1.04
normalized growth (locus YNR049C, strain mso1, active compounds read low): 1.03
normalized growth (locus YOR001W, strain rrp6, active compounds read low): 1.01
normalized growth (locus YOR070C, strain gyp1, active compounds read low): 0.997
normalized growth (locus YOR080W, strain dia2, active compounds read low): 1.04
normalized growth (locus YOR083W, strain WHI5, active compounds read low): 0.962
normalized growth (locus YOR106W, strain vam3, active compounds read low): 0.944
normalized growth (locus YOR231W, strain MKK1, active compounds read low): 1.03
normalized growth (locus YOR265W, strain rbl2, active compounds read low): 1.01
normalized growth (locus YOR270C, strain vph1, active compounds read low): 1.03
normalized growth (locus YOR290C, strain snf2, active compounds read low): 0.961
normalized growth (locus YPL051W, strain arl3, active compounds read low): 0.916
normalized growth (locus YPL078C, strain atp4, active compounds read low): 1.03
normalized growth (locus YPL106C, strain sse1, active compounds read low): 0.983
normalized growth (locus YPL240C, strain hsp82, active compounds read low): 1.02
normalized growth (locus YPL256C, strain CLN2, active compounds read low): 1.01

N#C/C(=C\c1ccc(O)c(O)c1)C(=O)Nc1ccccc1
normalized growth (locus YAL013W, strain DEP1, active compounds read low): 0.988
normalized growth (locus YAL040C, strain CLN3, active compounds read low): 1
normalized growth (locus YCL061C, strain MRC1 (second series), active compounds read low): 1.01
normalized growth (locus YDR150W, strain NUM1, active compounds read low): 0.996
normalized growth (locus YDR363W, strain ESC2, active compounds read low): 1.05
normalized growth (locus YER002W, strain NOP16, active compounds read low): 1.01
normalized growth (locus YGR078C, strain PAC10, active compounds read low): 1.05
normalized growth (locus YGR229C, strain SMI1, active compounds read low): 0.966
normalized growth (locus YJR075W, strain HOC1, active compounds read low): 1.01
normalized growth (locus YMR307W, strain GAS1, active compounds read low): 1
normalized growth (locus YNL128W, strain TEP1, active compounds read low): 1.04
normalized growth (locus YNL175C, strain NOP13, active compounds read low): 1.03
normalized growth (locus YNL197C, strain WHI3, active compounds read low): 1
normalized growth (locus YNL224C, strain SQS1, active compounds read low): 1.03
normalized growth (locus YNL322C, strain KRE1, active compounds read low): 0.989
normalized growth (locus YOR083W, strain WHI5 (second series), active compounds read low): 1.02
normalized growth (locus YPL055C, strain LGE1, active compounds read low): 1.01
normalized growth (locus YPL241C, strain CIN2, active compounds read low): 1.01
